# PubChem BioAssay (NCATS)
# Inconclusive results are not listed. Values without a mark were called inactive. The source made the active and inactive calls. Calls come from the whole dose curve.
# Molecular target: Vitamin D3 receptor (Homo sapiens) (UniProt P11473)
# Experiment: qHTS assay for small molecule agonists of vitamin D receptor signaling (AID 588543)
# Details: HEK293T VDR-UAS-bla, beta-lactamase ratio, 16 h; series mostly up to 76.8 µM; activation: at the top concentration
# Source text: NIH Chemical Genomics Center [NCGC]
# U.S. Environmental Protection Agency [EPA]
# National Institutes of Environmental Health Sciences [NIEHS]
# National Toxicology Program [NTP]
# The Vitamin D receptor (VDR) is a member of nuclear hormone receptor superfamily and it plays a critical role in calcium homeostasis and bone metabolism. It plays a role in inducing cell differentiation, inhibiting cell growth and in thrombogenicity. So, VDR that mediates these effects represents a pharmacological target in prevention and treatment of hyperproliferative malignancies, such as cancer and psoriasis, cardiovascular, immunological, inflammatory and renal diseases etc.
# NCGC Assay Protocol Summary
# Using a beta-lactamase reporter-gene under control of Vitamin D receptor (VDR) response element, a cell-based assay [GeneBLAzer (VDR -UAS-bla assay developed by Invitrogen] was used to measure VDR ligands signaling. GeneBLAzer VDR -UAS-bla HEK293T cells were used with assay medium containing 2% charcoal-stripped FBS. The assay was performed in clear bottom black Greiner 1536-well plates. 1-alpha,25-Dihydroxy vitaminD3 was used as a positive control in the screen. Library compounds were measured for their ability to stimulate the reporter gene activity. Compounds were screened in a titration series in 1536-well format. The fluorescence intensity (405 nm excitation, 460/530 nm emission) was measured using an EnVision plate reader. Data was normalized relative to 1-alpha,25-Dihydroxy vitaminD3 control (50 nM, 100%) and DMSO only wells (basal, 0%). Concentration-response titration points for each compound were fitted to the Hill equation yielding concentrations of half-maximal stimulation (EC50) and maximal response (efficacy) values.
# qHTS protocol for VDR beta-lactamase assay in agonist mode
# [Step] [Parameter] [Value] [Description]
# 1. Reagent; 6 uL; 2000 cells/well
# 2. Incubation; 37 C for 5 hrs
# 4. Controls (1-alpha,25-Dihydroxy vitaminD3); 23 nL,
# - Final concentrations of 50 nM and 15 nM in two columns
# 5. Incubation; 37 C for 16 hrs
# 6. Detection reagent; 1 uL of CCF4-dye
# 7. Incubation; RT for 2 hrs
# 8. Detection; Fluorescence; Envision plate reader
# Chain of Vitamin D3 receptor (Homo sapiens) (P11473 whole entry, looked up): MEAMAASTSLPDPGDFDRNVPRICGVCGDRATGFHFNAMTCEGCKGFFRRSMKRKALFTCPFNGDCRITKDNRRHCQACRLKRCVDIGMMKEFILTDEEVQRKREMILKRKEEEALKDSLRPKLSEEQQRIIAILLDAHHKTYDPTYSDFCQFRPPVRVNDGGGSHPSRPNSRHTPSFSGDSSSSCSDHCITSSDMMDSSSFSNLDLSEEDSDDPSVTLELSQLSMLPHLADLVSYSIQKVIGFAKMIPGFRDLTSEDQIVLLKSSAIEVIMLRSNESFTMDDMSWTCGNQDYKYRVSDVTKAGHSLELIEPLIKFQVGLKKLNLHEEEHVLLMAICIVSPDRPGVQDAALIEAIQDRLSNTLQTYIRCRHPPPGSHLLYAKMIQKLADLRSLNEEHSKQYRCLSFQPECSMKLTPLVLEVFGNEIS
SMILES,activation [%],outcome
C=CCN=C=S,-0.408,–
CC[C@H](C)[C@H]1O[C@]2(C=C[C@@H]1C)C[C@@H]1C[C@@H](C/C=C(\C)[C@@H](O[C@H]3C[C@H](OC)[C@@H](O[C@H]4C[C@H](OC)[C@@H](O)[C@H](C)O4)[C@H](C)O3)[C@@H](C)/C=C/C=C3\CO[C@@H]4[C@H](O)C(C)=C[C@@H](C(=O)O1)[C@]34O)O2,2.04,–
O=Cc1ccco1,1.75,–
C[C@H]1CC[C@@H]2[C@@H](C)[C@H]3[C@H](C[C@H]4[C@@H]5CC=C6CC(O[C@@H]7O[C@H](CO)[C@H](O)[C@H](O[C@@H]8O[C@H](CO)[C@@H](O)[C@H](O)[C@H]8O)[C@H]7O[C@H]7O[C@@H](C)[C@H](O)[C@@H](O)[C@H]7O)CC[C@]6(C)[C@H]5CC[C@]34C)N2C1 (some centres undefined),2.24,–
COC1=CC(=O)O[C@@H](/C=C/c2ccccc2)C1,1.25,–
[O]=[Cr](=[O])([OH])[O][Cr](=[O])(=[O])[OH],–,inactive
N#CN,2.32,–
O=C1C2CC=CCC2C(=O)N1SC(Cl)(Cl)Cl (centres undefined),8.23,–
CCCSP(=O)(OCC)SCCC,-1.32,–
O=[N+]([O-])C(Br)(CO)CO,-0.354,–
ClC(Cl)(Cl)Cl,–,inactive
O=C(O)C(Cl)(Cl)Cl,–,inactive
ClCC1CO1 (centres undefined),2.34,–
COCC(C)N(C(=O)CCl)c1c(C)csc1C (centres undefined),-6.76,–
CC(C)Nc1ccc(Nc2ccccc2)cc1,0.76,–
NNC(N)=O,3.53,–
CC(C)CCON=O,-1.97,–
O=C1CCO1,2.35,–
O=C(O)c1cc[c]([Hg][Cl])cc1,-4.69,–
O=C/C=C/c1ccccc1,–,inactive
[O]=[Cd],-1.46,–
S=C=S,1.42,–
CCOP(=O)(OCC)O/C(=C/Cl)c1ccc(Cl)cc1Cl,–,inactive
CCCCCCCCOC(=O)c1ccccc1C(=O)OCCCCCCCC,3.49,–
CCCCCl,0.966,–
CCOC(=O)c1ccccc1C(=O)OCC,–,inactive
Clc1ccccc1Cl,-1.48,–
O=[N+]([O-])c1ccc(F)c([N+](=O)[O-])c1,2.14,–
C[C@]12CCC(=O)C[C@@H]1CC[C@@H]1[C@@H]2CC[C@]2(C)[C@@H](O)CC[C@@H]12,-3.52,–
